Reference: PubChem BioAssay (NCATS)
Several values for one entry are separate records, joined by “and”; a condition that tells them apart may be missing. Equal values may be shown once. Results filed as inconclusive are left out. Entries that show only a call come without a potency. Activity calls are given as the source filed them. Calls come from the whole dose curve. Residues, ends and D or L forms follow the SMILES beside them.

Columns and labels:
[1] = Cytotoxicity counterscreen for inhibitors of SARS-CoV-2 cell entry (AID 1645845); note: nearly all actives have a fitted effect of over 50% in size
Summary of the method: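 After a 15 min room-temperature ATPLite 1step step, luminescence reflected ATP remaining in HEK293-ACE2 cells exposed to compound for 1 h plus 48 h at 37 C, with percent activity set by cell and no-cell controls.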

[2] = Primary qHTS to identify inhibitors of SARS-CoV-2 cell entry (AID 1645846); details: activity change, negative = inhibition: at 57.1 µM (top of the series) unless noted; note: nearly all actives have a fitted effect of over 45% in size
Summary of the method: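 Inhibition of spike-mediated entry was scored in human ACE2-transfected Expi293F cells. Particles were MLV-pseudotyped with Wuhan-Hu-1 S carrying a 19-aa C-terminal deletion; signal was luciferase after two days, scaled between spike PP and fusion-protein-free PP.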

## NC(=O)c1cccnc1
[1]
  Potency: inactive
[2]
  activity change, negative = inhibition: -15.2%

## COC(=O)[C@H](Cc1ccccc1)NC(=O)[C@@H](N)CC(=O)O (H-Asp-Phe-OMe)
[1]
  Potency: inactive
[2]
  activity change, negative = inhibition: -5.59%

## CCCCCCCC(=O)OCC(COC(=O)CCCCCCC)OC(=O)CCCCCCC
[1]
  Potency: inactive
[2]
  Potency: inactive

## Nc1nc(N)nc(-c2cc(Cl)ccc2Cl)n1
[1]
  Potency: inactive
[2]
  Potency: inactive

## OC[C@H]1O[C@@H](n2cnc3c2NC=NC[C@H]3O)C[C@@H]1O
[1]
  Potency: inactive
[2]
  activity change, negative = inhibition: -15% and -28%

## CC(O)(P(=O)(O)O)P(=O)(O)O
[1]
  Potency: inactive
[2]
  Potency: inactive

## C[C@]12C=CC(=O)C=C1[C@@H](F)C[C@@H]1[C@@H]2[C@@H](O)C[C@@]2(C)[C@H]1CC[C@]2(O)C(=O)CO
[1]
  Potency: inactive
[2]
  Potency: inactive

## CCc1cccc(CC)c1NC(=O)CN(CC(=O)O)CC(=O)O
[1]
  Potency: inactive
[2]
  Potency: inactive

## O=c1[nH]c(=O)n([C@H]2CCCO2)cc1F
[1]
  Potency: inactive
[2]
  Potency: inactive

## CC(C)(S)[C@@H](N)C(=O)O
[1]
  outcome: inactive [at 5.25 µM]
[2]
  activity change, negative = inhibition: 2.83% [at 5.25 µM]

## O=C(CS(=O)Cc1ccco1)NC/C=C\COc1cc(CN2CCCCC2)ccn1 (stereo not drawn)
[1]
  Potency: inactive
[2]
  Potency: inactive

## CC(=O)OC(C)OC(=O)C(C)c1ccc(-c2ccccc2)c(F)c1 (stereo not drawn)
[1]
  Potency: inactive
[2]
  activity change, negative = inhibition: -21.2%

## CC(C)[C@H](N)C(=O)OCCOCn1cnc2c(=O)[nH]c(N)nc21
[1]
  Potency: inactive
[2]
  activity change, negative = inhibition: -28.1%

## CN1C[C@@H]2C[C@H]1CN2c1cc2c(cc1F)c(=O)c(C(=O)O)cn2C1CC1
[1]
  Potency: inactive
[2]
  activity change, negative = inhibition: -27.1% [at 27.1 µM]

## Cn1nnc2c(C(N)=O)ncn2c1=O
[1]
  Potency: inactive
[2]
  activity change, negative = inhibition: -15.9% and -14.8%

## COc1ccc(-c2ccc3cc(C(=O)O)ccc3c2)cc1C12CC3CC(CC(C3)C1)C2
[1]
  Potency: inactive
[2]
  activity change, negative = inhibition: -13.5% and -15.7%

## CC(CN(C)C)C(C)(O)Cc1ccc(Cl)cc1 (stereo not drawn)
[1]
  Potency: inactive
[2]
  activity change, negative = inhibition: 0.771%

## CC(C)(C)NCC(O)c1cc(O)cc(O)c1 (stereo not drawn)
[1]
  Potency: inactive
[2]
  Potency: inactive

## C=CCc1ccc(O)c(OC)c1
[1]
  Potency: inactive
[2]
  Potency: inactive

## COc1cc(C)nc(-n2nc(C)cc2OC)n1
[1]
  Potency: inactive
[2]
  Potency: inactive

## CC(=O)OCC(=O)[C@@]1(O)[C@H](C)C[C@H]2[C@@H]3CCC4=CC(=O)C=C[C@]4(C)[C@@]3(F)[C@@H](O)C[C@@]21C
[1]
  Potency: inactive
[2]
  Potency: inactive

## COC(=O)c1cc(Cl)ccc1NS(=O)(=O)C(F)(F)F
[1]
  Potency: inactive
[2]
  Potency: inactive

## COC(=O)c1cccnc1
[1]
  Potency: inactive
[2]
  Potency: inactive

## CC(=O)NCc1c(I)c(NC(C)=O)c(I)c(C(=O)O)c1I
[1]
  Potency: inactive
[2]
  Potency: inactive
